Measured values as given in the supplement of paper PMC10849652.
The full data set covers some 7,900 targets. This sample favours those with a hit. About 0.6% of all pairs of compound and target were hits.

What was measured:
Experiment in all cases: log2 fold change, soluble protein after heating vs DMSO (PISA); higher = thermal stabilisation; K562 cells, 10 uM, 30 min; active = over 0.2 and 3.5 SD of the protein, either way, in both replicates (recomputed)
[1] = compound: CC1=C(C=C(C=C1)NC(=O)C2=CC(=CC=C2)C(C)(C)C#N)NC3=CC4=C(C=C3)N=CN(C4=O)C
Method in brief: (§1)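 K562 cells (2×10^6 cells/mL) were treated with 10 μM compound for 30 min, and aliquots were heated for 3 min over 48°C-58°C. Pooled aliquots were extracted in PBS with 0.5% NP-40 at 4°C, and the supernatant after 21,000xg for 90 min was measured by TMTpro 16plex LC-MS/MS with channel sums equalised. Reported thermal stability, relative to control samples and from duplicates, is a log2 fold change.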

[2] = compound: CC1=C(C=C(C=C1)NC(=O)C2=CC(=CC=C2)N(C)C)NC(=O)C3=CC=C(C=C3)O
Method in brief: as §1

[3] = compound: CC1=CC=C(C=C1)SC2=C3C=C(SC3=CN=C2)C(=O)N
Method in brief: as §1

[4] = compound: CC1=NC(=CC=C1)C2=C(N=C(N2)C(C)(C)C)C3=CC4=NC=CN=C4C=C3
Method in brief: as §1

Nexturastat A = compound: CCCCN(Cc1ccc(C(=O)NO)cc1)C(=O)Nc1ccccc1 [Nexturastat A]
Method in brief: as §1

vemurafenib = compound: CCCS(=O)(=O)Nc1ccc(F)c(C(=O)c2c[nH]c3ncc(-c4ccc(Cl)cc4)cc23)c1F [vemurafenib]
Method in brief: as §1

[5] = compound: CCCS(=O)(=O)Nc1ccc(F)c(C(=O)c2c[nH]c3ncc(Cl)cc23)c1F
Method in brief: as §1

[6] = compound: CCCc1cc(C)[nH]c(=O)c1CNC(=O)c1cc(-c2ccnc(N3CCN(C)CC3)c2)cc2c1cnn2C(C)C
Method in brief: as §1

givinostat = compound: CCN(CC)Cc1ccc2cc(COC(=O)Nc3ccc(C(=O)NO)cc3)ccc2c1 [givinostat]
Method in brief: as §1

barasertib = compound: CCN(CCCOc1ccc2c(Nc3cc(CC(=O)Nc4cccc(F)c4)[nH]n3)ncnc2c1)CCOP(=O)(O)O [barasertib]
Method in brief: as §1

Measured: log2 fold change

SOAT1 (UniProt P35610)
inactive: [1] 0.259 | [2] -0.044 | [3] 0.038 | [4] -0.03 | Nexturastat A 0.002 | vemurafenib -0.036 | [5] -0.015 | [6] -0.137 | givinostat 0.152 | barasertib 0.001

TBCD (UniProt Q9BTW9)
inactive: [1] 0.016 | [2] 0.003 | [3] 0.025 | [4] 0.052 | Nexturastat A -0.051 | vemurafenib 0.005 | [5] 0.02 | [6] -0.007 | givinostat 0.012 | barasertib 0.019

SNRPD3 (UniProt P62318)
Chain of UniProt P62318 (P62318 whole entry, looked up): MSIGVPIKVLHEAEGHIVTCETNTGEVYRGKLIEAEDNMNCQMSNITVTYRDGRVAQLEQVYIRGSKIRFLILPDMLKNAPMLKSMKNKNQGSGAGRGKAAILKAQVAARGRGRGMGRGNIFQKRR
inactive: [1] -0.03 | [2] 0.031 | [3] -0.048 | [4] -0.079 | Nexturastat A -0.023 | vemurafenib -0.015 | [5] -0.102 | [6] -0.126 | givinostat 0 | barasertib -0.039

SUPT16H (UniProt Q9Y5B9)
inactive: [1] 0.082 | [2] -0.081 | [3] 0.01 | [4] 0.102 | Nexturastat A -0.019 | vemurafenib 0.186 | [5] 0.093 | [6] 0.061 | givinostat 0.223 | barasertib 0.187

STXBP2 isoform 3 (UniProt Q15833)
Chain of UniProt Q15833 (Q15833 whole entry, looked up): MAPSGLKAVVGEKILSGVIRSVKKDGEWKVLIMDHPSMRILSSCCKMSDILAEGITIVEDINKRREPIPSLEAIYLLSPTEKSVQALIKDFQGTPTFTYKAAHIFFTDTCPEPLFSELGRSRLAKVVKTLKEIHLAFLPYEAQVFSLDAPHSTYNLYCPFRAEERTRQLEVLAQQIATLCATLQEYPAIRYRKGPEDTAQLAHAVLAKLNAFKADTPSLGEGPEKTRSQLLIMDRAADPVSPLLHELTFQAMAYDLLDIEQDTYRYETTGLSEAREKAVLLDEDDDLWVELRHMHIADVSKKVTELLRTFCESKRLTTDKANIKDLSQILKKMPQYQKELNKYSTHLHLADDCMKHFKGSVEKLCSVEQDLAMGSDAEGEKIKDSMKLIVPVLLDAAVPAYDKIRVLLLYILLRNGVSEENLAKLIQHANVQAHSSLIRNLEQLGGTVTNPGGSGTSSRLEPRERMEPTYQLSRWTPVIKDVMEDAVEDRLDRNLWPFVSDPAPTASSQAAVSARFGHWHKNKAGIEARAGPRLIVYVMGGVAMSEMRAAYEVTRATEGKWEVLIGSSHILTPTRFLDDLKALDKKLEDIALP
inactive: [1] 0 | [2] -0.042 | [3] 0.036 | [4] -0.017 | Nexturastat A 0.128 | vemurafenib 0.155 | [5] 0.032 | [6] 0.063 | givinostat 0.125 | barasertib 0.068

SP1 (UniProt P08047)
inactive: [1] 0.023 | [2] -0.068 | [3] -0.067 | [4] -0.033 | Nexturastat A 0.034 | vemurafenib -0.017 | [5] -0.069 | [6] -0.018 | givinostat -0.114 | barasertib 0.011

SMG1 (UniProt Q96Q15)
inactive: [1] -0.068 | [2] -0.048 | [3] 0.031 | [4] 0.012 | Nexturastat A 0.045 | vemurafenib 0.029 | [5] 0.077 | [6] -0.096 | givinostat 0.05 | barasertib 0.075

TFAM (UniProt Q00059)
inactive: [1] 0.039 | [2] -0.004 | [3] -0.036 | [4] -0.036 | Nexturastat A 0.079 | vemurafenib -0.05 | [5] -0.043 | [6] -0.033 | givinostat -0.055 | barasertib -0.023

SLC38A7 (UniProt Q9NVC3)
Chain of UniProt Q9NVC3 (Q9NVC3 whole entry, looked up): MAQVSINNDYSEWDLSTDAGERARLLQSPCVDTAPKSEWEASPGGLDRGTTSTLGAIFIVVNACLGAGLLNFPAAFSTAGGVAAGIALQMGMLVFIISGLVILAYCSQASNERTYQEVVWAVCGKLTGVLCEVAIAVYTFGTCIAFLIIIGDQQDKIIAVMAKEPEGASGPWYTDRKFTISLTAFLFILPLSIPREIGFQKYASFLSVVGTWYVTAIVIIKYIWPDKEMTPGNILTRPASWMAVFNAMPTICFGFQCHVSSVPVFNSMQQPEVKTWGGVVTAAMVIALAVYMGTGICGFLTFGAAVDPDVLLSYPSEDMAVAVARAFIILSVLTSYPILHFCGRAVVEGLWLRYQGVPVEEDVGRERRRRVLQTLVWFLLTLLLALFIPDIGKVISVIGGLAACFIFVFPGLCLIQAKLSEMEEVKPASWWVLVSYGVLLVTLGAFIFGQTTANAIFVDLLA
inactive: [1] 0.092 | [2] 0.009 | [3] 0 | [4] 0.094 | Nexturastat A -0.04 | vemurafenib 0.042 | [5] 0.012 | [6] -0.002 | givinostat 0.008 | barasertib -0.012

SPAST (UniProt Q9UBP0)
Chain of UniProt Q9UBP0 (Q9UBP0 whole entry, looked up): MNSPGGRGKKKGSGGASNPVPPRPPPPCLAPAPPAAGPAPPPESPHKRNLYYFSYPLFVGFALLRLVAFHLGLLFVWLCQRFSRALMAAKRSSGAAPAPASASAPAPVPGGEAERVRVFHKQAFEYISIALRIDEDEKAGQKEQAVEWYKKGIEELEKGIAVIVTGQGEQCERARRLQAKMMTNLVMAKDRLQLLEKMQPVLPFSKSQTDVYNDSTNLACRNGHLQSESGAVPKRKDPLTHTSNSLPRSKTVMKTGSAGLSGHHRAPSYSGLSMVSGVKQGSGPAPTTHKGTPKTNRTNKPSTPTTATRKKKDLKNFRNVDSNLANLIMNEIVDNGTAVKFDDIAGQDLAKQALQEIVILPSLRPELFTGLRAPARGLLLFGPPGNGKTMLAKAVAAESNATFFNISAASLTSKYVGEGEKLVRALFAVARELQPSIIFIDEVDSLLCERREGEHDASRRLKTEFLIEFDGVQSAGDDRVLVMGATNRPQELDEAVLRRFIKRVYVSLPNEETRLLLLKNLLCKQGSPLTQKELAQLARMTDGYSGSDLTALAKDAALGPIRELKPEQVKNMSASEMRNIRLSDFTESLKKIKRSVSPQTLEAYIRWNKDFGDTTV
inactive: [1] -0.032 | [2] -0.05 | [3] 0.049 | [4] 0.029 | Nexturastat A -0.047 | vemurafenib 0.068 | [5] 0.021 | [6] 0.062 | givinostat 0.074 | barasertib 0.045

SRSF2 (UniProt Q01130)
inactive: [1] -0.023 | [2] 0.053 | [3] -0.033 | [4] -0.032 | Nexturastat A 0.036 | vemurafenib -0.046 | [5] -0.025 | [6] -0.023 | givinostat 0.005 | barasertib -0.007

SLC9A6 isoform 2 (UniProt Q92581)
inactive: [1] -0.035 | [2] 0.024 | [3] -0.002 | [4] -0.012 | Nexturastat A -0.061 | vemurafenib 0.024 | [5] 0 | [6] -0.063 | givinostat -0.01 | barasertib 0.018

STAM2 (UniProt O75886)
inactive: [1] -0.08 | [2] -0.032 | [3] 0.034 | [4] 0.069 | Nexturastat A -0.012 | vemurafenib 0.009 | [5] 0.074 | [6] -0.038 | givinostat 0.021 | barasertib 0.028

TM9SF4 (UniProt Q92544)
inactive: [1] 0.084 | [2] -0.022 | [3] 0.014 | [4] -0.012 | Nexturastat A -0.029 | vemurafenib 0.031 | [5] 0.073 | [6] 0.034 | givinostat 0.054 | barasertib 0.004

SRC isoform 2 (UniProt P12931)
inactive: [1] -0.006 | [2] 0.022 | [3] -0.016 | [4] -0.06 | Nexturastat A -0.075 | vemurafenib 0.068 | [5] 0.069 | [6] -0.06 | givinostat -0.091 | barasertib -0.01

SNX9 (UniProt Q9Y5X1)
inactive: [1] 0.018 | [2] -0.031 | [3] -0.002 | [4] 0.03 | Nexturastat A 0.048 | vemurafenib 0.006 | [5] 0.041 | [6] -0.027 | givinostat -0.099 | barasertib 0.007

TBC1D24 (UniProt Q9ULP9)
inactive: [1] -0.018 | [2] -0.012 | [3] 0.005 | [4] 0.006 | Nexturastat A -0.024 | vemurafenib 0.019 | [5] 0.046 | [6] -0.033 | givinostat 0.005 | barasertib -0.019

TGFBRAP1 (UniProt Q8WUH2)
inactive: [1] -0.058 | [2] -0.001 | [3] 0.138 | [4] 0.061 | Nexturastat A 0.107 | vemurafenib -0.055 | [5] -0.003 | [6] 0.038 | givinostat 0.092 | barasertib 0.01

SLC30A7 (UniProt Q8NEW0)
inactive: [1] -0.03 | [2] 0.003 | [3] 0.03 | [4] -0.072 | Nexturastat A -0.108 | vemurafenib 0.072 | [5] -0.019 | [6] -0.148 | givinostat 0.081 | barasertib 0.032

SLK isoform 2 (UniProt Q9H2G2)
Chain of UniProt Q9H2G2 (Q9H2G2 whole entry, looked up): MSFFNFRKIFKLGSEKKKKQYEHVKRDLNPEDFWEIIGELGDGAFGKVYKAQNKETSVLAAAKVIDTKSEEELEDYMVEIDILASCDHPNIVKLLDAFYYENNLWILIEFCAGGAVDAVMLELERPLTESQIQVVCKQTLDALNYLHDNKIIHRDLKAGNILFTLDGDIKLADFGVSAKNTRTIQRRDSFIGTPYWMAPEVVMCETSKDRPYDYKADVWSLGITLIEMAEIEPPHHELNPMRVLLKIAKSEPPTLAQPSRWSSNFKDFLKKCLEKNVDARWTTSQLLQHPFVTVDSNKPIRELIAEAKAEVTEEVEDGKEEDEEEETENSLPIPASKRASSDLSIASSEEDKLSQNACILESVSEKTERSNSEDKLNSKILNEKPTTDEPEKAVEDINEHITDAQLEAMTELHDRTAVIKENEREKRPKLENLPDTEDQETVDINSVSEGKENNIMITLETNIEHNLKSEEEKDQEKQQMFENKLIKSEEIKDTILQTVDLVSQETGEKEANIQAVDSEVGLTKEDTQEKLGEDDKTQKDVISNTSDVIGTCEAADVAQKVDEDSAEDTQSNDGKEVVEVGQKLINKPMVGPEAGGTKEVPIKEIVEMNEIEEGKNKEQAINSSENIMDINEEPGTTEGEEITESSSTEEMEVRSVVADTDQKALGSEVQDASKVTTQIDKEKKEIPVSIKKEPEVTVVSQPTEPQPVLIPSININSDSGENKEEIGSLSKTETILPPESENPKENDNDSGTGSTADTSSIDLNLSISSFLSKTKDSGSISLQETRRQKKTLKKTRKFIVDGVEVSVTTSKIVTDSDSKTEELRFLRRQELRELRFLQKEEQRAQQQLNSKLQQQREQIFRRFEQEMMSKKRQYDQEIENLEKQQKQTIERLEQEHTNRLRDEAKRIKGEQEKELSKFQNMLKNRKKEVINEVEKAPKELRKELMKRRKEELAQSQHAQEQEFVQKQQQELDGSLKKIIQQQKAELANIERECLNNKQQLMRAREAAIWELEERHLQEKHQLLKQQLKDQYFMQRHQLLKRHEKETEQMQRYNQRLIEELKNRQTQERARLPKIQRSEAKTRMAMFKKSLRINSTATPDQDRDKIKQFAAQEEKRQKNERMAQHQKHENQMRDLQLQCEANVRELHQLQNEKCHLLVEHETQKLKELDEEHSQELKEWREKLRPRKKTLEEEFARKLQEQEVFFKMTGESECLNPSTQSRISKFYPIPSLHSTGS
inactive: [1] -0.078 | [2] -0.07 | [3] 0.051 | [4] 0.02 | Nexturastat A -0.007 | vemurafenib 0.03 | [5] 0.092 | [6] 0.026 | givinostat 0 | barasertib 0.047

SSR4 (UniProt P51571)
Chain of UniProt P51571 (P51571 whole entry, looked up): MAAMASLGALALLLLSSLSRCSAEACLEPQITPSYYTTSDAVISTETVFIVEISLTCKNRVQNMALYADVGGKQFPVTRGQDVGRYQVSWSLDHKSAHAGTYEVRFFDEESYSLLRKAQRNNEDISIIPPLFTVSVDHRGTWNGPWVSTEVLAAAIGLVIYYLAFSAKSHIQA
inactive: [1] -0.004 | [2] 0.012 | [3] 0.064 | [4] 0.039 | Nexturastat A -0.046 | vemurafenib -0.014 | [5] 0.081 | [6] -0.035 | givinostat 0.03 | barasertib -0.052

SRSF9 (UniProt Q13242)
Chain of UniProt Q13242 (Q13242 whole entry, looked up): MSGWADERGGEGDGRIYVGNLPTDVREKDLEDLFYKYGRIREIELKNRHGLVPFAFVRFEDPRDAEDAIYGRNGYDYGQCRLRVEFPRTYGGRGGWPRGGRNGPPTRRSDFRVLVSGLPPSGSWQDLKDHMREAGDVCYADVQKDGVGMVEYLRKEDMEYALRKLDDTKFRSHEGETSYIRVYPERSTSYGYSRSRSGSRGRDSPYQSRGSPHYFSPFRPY
inactive: [1] -0.044 | [2] 0.015 | [3] -0.083 | [4] -0.082 | Nexturastat A 0.37 | vemurafenib -0.116 | [5] 0.076 | [6] 0.075 | givinostat 0.151 | barasertib -0.082

SLC27A1 (UniProt Q6PCB7)
inactive: [1] -0.186 | [2] 0.036 | [3] -0.046 | [4] 0.12 | Nexturastat A -0.061 | vemurafenib -0.109 | [5] -0.008 | [6] -0.01 | givinostat 0.049 | barasertib 0.043

STX17 (UniProt P56962)
inactive: [1] -0.036 | [2] -0.064 | [3] -0.023 | [4] 0.039 | Nexturastat A 0.126 | vemurafenib 0.12 | [5] 0.12 | [6] -0.07 | givinostat 0.152 | barasertib 0.011

SMAP2 (UniProt Q8WU79)
inactive: [1] -0.033 | [2] -0.063 | [3] 0.016 | [4] -0.054 | Nexturastat A 0.029 | vemurafenib 0.058 | [5] 0.055 | [6] 0.043 | givinostat 0.04 | barasertib 0.052

SLIRP (UniProt Q9GZT3)
inactive: [1] 0.175 | [2] 0.008 | [3] -0.035 | [4] 0.039 | Nexturastat A 0.286 | vemurafenib 0.028 | [5] -0.031 | [6] 0.214 | givinostat 0.113 | barasertib 0.019

THRAP3 (UniProt Q9Y2W1)
Chain of UniProt Q9Y2W1 (Q9Y2W1 whole entry, looked up): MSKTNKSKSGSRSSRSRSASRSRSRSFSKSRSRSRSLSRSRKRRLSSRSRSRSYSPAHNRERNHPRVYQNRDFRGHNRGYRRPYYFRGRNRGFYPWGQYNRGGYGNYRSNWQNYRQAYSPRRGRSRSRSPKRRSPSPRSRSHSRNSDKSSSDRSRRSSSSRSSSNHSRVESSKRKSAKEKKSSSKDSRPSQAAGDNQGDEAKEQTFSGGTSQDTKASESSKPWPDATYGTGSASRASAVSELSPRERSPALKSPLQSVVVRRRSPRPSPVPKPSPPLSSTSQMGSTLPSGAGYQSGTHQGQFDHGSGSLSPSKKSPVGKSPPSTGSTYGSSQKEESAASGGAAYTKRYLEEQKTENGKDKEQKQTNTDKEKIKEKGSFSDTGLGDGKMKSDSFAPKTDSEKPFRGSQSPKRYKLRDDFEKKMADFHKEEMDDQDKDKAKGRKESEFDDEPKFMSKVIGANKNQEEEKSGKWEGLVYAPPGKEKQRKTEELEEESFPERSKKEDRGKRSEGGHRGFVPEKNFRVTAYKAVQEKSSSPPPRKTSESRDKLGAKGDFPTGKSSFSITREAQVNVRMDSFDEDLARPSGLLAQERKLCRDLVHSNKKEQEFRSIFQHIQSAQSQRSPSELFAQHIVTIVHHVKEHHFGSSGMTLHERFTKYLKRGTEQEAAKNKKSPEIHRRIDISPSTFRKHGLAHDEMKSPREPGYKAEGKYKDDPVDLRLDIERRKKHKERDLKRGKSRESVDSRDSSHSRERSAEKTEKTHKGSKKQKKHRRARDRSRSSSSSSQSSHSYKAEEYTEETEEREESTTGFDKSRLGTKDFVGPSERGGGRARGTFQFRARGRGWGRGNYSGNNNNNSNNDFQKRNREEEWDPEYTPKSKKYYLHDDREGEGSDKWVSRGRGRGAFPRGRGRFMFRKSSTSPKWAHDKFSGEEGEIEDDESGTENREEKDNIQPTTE
inactive: [1] -0.008 | [2] 0.004 | [3] -0.056 | [4] -0.035 | Nexturastat A 0.109 | vemurafenib 0.063 | [5] -0.01 | [6] 0.197 | givinostat 0.093 | barasertib -0.099

SUCLG1 (UniProt P53597)
Chain of UniProt P53597 (P53597 whole entry, looked up): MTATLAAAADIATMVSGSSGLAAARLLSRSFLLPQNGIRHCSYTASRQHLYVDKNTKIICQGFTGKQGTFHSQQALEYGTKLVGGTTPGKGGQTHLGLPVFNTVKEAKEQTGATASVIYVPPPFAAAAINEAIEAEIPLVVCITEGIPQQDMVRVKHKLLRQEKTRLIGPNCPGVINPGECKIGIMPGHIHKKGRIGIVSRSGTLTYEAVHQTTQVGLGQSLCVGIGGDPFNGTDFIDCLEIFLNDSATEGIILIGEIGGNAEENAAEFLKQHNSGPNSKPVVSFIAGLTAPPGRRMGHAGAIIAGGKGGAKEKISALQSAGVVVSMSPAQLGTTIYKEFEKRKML
inactive: [1] -0.02 | [2] -0.008 | [3] -0.001 | [4] 0.025 | Nexturastat A -0.032 | vemurafenib 0.009 | [5] 0 | [6] -0.006 | givinostat -0.102 | barasertib 0.019

SRPRB (UniProt Q9Y5M8)
Chain of UniProt Q9Y5M8 (Q9Y5M8 whole entry, looked up): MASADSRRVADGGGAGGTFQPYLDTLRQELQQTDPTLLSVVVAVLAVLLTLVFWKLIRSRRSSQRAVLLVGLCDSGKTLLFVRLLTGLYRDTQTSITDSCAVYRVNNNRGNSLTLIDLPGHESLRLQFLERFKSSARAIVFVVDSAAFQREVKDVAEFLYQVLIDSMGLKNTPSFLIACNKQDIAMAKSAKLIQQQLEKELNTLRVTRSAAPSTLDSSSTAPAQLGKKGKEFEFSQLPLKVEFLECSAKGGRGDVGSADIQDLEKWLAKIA
inactive: [1] 0.096 | [2] -0.051 | [3] 0.025 | [4] 0.092 | Nexturastat A -0.035 | vemurafenib 0.061 | [5] 0.073 | [6] 0.035 | givinostat -0.127 | barasertib 0.027

SRI (UniProt P30626)
inactive: [1] 0.035 | [2] -0.092 | [3] 0.094 | [4] 0.037 | Nexturastat A -0.073 | vemurafenib 0.092 | [5] 0.045 | [6] -0.055 | givinostat -0.03 | barasertib 0.107
